The record followed here is PubChem BioAssay (Tox21).

Experiment [1] in a line: qHTS assay to identify small molecule antagonists of the thyroid receptor (TR) signaling pathway - cell viability counter screen (AID 743064). Further: nearly all actives have a fitted effect of over 50% in size. The essentials:
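Compounds were tested on GH3.TRE-Luc cells in the presence of T3 at 1 nM final. Following 23.5 h at 37 °C, cell viability was quantified by CellTiter-Fluor.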
(Quantitative high-throughput screening tests each substance at several concentrations.)

A short description of experiment [2]: qHTS assay to identify small molecule antagonists of the thyroid receptor (TR) signaling pathway (AID 743065). Further: series mostly up to about 70 µM; nearly all actives have a fitted effect of over 55% in size. The essentials:
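Antagonism measured as loss of luciferase signal in GH3 cells stably carrying a TRE-luciferase reporter, co-treated with compound and T3 (1 nM final) for 23.5 h at 37 C. Viability was read in the same well by CellTiter-Fluor.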

The test system of experiment [3] is thyroid hormone receptor (rat, GH3 cells). In words: qHTS assay to identify small molecule agonists of the thyroid receptor (TR) signaling pathway (AID 743066; calls by dose curve).
In experiment [4] the target is Estrogen receptor (Homo sapiens) (UniProt P03372). Nature of the experiment: qHTS assay to identify small molecule agonists of the estrogen receptor alpha (ER-alpha) signaling pathway (AID 743075; calls by dose curve).
Sequence of Estrogen receptor (Homo sapiens) (P03372 whole entry, looked up): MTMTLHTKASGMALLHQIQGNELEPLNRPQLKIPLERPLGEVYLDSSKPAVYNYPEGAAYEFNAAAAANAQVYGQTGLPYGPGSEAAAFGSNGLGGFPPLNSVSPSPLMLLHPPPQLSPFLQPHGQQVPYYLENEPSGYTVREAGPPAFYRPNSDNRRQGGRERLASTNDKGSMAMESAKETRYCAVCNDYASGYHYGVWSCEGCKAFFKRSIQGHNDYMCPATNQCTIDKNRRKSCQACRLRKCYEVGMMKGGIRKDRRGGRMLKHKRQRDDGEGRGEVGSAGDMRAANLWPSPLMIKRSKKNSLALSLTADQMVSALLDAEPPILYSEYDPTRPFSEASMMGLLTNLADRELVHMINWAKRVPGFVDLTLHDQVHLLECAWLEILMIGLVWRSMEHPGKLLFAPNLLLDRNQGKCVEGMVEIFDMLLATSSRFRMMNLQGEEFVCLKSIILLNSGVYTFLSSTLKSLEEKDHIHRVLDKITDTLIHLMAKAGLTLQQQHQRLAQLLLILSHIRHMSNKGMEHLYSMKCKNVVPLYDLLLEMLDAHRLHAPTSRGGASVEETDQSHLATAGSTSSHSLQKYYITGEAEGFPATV
Experiment [5] in a line: qHTS assay to identify small molecule antagonists of the estrogen receptor alpha (ER-alpha) signaling pathway using the BG1 cell line - cell viability counter screen (AID 743081).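 Further: compound given together with 17beta-estradiol as the ER stimulus; series mostly up to about 70 µM; nearly all actives have a fitted effect of over 45% in size.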
The next experiment addresses Aromatase (Homo sapiens) (UniProt P11511). In words: qHTS assay to identify aromatase inhibitors (AID 743083). Further: series mostly up to about 70 µM; nearly all actives have a fitted effect of over 55% in size.
Experiment [6] can be described thus: qHTS assay to identify aromatase inhibitors - cell viability counter screen (AID 743084).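 Further: cells stimulated with testosterone during compound exposure; nearly all actives have a fitted effect of over 55% in size.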
In experiment [7] the target is Aryl hydrocarbon receptor (Homo sapiens) (UniProt P35869). In words: qHTS assay to identify small molecule that activate the aryl hydrocarbon receptor (AhR) signaling pathway (AID 743085). Further: nearly all actives have a fitted effect of over 15% in size. Further: potency means the concentration at half of the fitted maximal effect.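 On activation: HG2L7.5c1 human HepG2 liver cells with stably integrated DRE-driven firefly reporter; series mostly up to about 70 µM.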 In outline: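 24 h compound exposure, 37C, HepG2-derived HG2L7.5c1 cells with DRE-responsive luciferase. Readouts: fluorescence viability, then luminescence at room temperature after 30 min.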
Sequence of Aryl hydrocarbon receptor (Homo sapiens) (P35869 whole entry, looked up): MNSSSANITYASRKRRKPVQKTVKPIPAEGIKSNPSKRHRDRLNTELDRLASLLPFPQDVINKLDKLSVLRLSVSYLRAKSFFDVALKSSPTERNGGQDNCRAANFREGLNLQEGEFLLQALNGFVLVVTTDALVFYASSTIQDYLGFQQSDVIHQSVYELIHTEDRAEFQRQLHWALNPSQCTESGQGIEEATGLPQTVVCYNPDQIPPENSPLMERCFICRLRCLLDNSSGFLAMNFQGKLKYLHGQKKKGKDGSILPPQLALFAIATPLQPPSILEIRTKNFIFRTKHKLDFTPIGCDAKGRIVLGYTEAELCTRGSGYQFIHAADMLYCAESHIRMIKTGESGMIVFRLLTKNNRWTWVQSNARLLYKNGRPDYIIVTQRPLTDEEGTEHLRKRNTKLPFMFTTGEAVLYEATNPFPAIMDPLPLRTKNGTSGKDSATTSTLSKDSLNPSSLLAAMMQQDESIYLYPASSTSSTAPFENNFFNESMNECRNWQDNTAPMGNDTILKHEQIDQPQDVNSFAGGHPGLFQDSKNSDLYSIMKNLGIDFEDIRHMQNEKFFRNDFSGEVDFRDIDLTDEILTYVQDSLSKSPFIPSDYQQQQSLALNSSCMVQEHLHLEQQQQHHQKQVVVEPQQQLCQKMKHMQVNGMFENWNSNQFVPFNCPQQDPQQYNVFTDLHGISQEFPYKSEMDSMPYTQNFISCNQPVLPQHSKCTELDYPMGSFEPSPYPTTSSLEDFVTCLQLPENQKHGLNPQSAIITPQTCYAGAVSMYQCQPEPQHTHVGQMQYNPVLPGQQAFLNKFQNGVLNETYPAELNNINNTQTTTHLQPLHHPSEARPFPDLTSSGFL

Experiment [8] can be described thus: qHTS assay to identify small molecule that activate the aryl hydrocarbon receptor (AhR) signaling pathway - cell viability counter screen (AID 743086).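 Further: HepG2 liver cells carrying the AhR DRE luciferase reporter; series mostly up to about 70 µM; nearly all actives have a fitted effect of over 45% in size.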 The essentials:
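Cytotoxicity counter screen: CellTiter-Fluor signal (30 min, 37 C) in 4000 HepG2 cells/well carrying the DRE-luciferase reporter, following 24 h compound exposure at 37 C.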

Experiment [9] addresses Peroxisome proliferator-activated receptor gamma (Homo sapiens) (UniProt P37231). Nature of the experiment: qHTS assay to identify small molecule agonists of the peroxisome proliferator-activated receptor gamma (PPARg) signaling pathway (AID 743094; active means well fitted activation curve with a large enough effect in the signal ratio in the repeat runs, not every such curve was filed as active; the % refers to the signal ratio). The essentials: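 Quantitative HTS agonist mode: stable HEK293H line with UAS-beta-lactamase reporter under PPARg control, 17 h compound exposure at 37C, fluorescence after 1 h FRET substrate loading at room temperature.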

The nature of experiment [10]: qHTS assay to identify small molecule antagonists of the peroxisome proliferator-activated receptor gamma (PPARg) signaling pathway - cell viability counter screen (AID 743194). Further: nearly all actives have a fitted effect of over 55% in size. In outline:
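Viability was measured as CellTiter-Glo luminescence in GeneBLAzer PPARg UAS-bla HEK293H cells. These cells had been exposed 17 h at 37 C to compounds together with rosiglitazone at 50 nM final, with the beta-lactamase readout taken in the same wells.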

A short description of experiment [11]: qHTS assay for small molecule agonists of the antioxidant response element (ARE) signaling pathway - cell viability counter screen (AID 743203; calls by dose curve; further: nearly all actives have a fitted effect of over 55% in size). The essentials: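 Seeded at 2,000 cells/well, ARE-bla HepG2 cells were incubated 5 hrs before compound addition. After 16 hrs of treatment at 37C with 5% CO2, CellTiter-Glo reagent was added and luminescence read 30 min later.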

A short description of experiment [12]: qHTS assay for small molecule activators of the heat shock response signaling pathway - cell viability counter screen (AID 743209). Further: nearly all actives have a fitted effect of over 50% in size. The essentials: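 First, HSE-bla HeLa cells were seeded at 1500 cells/well and kept overnight at 37 C. Next, compounds were pinned in and incubated 5 h. After the FRET substrate step, CellTiter-Glo was added and luminescence read 30 min later.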

Experiment [13] in a line: qHTS assay for small molecule activators of the heat shock response signaling pathway (AID 743210; active means well fitted activation curve with a large enough effect in the signal ratio in the repeat runs, with a control signal flat, not every such curve was filed as active; the % refers to the signal ratio;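 further: HeLa cells with beta-lactamase reporter driven by heat shock elements; series mostly up to about 63 µM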). The essentials: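 In HSE-bla HeLa cells, 5 h compound incubation (37 C) precedes addition of LiveBLAzer B/G substrate; after 2.5 h at room temperature, fluorescence intensity indicates reporter induction.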
The nature of experiment [14]: qHTS assay for small molecule agonists of the antioxidant response element (ARE) signaling pathway (AID 743202; active means well fitted activation curve with a large enough effect in the signal ratio in the repeat runs, not every such curve was filed as active; the % refers to the signal ratio). The essentials: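 An ARE-responsive beta-lactamase gene stably integrated in HepG2 cells serves as reporter. After 5 h plating and 16 h compound incubation at 37 C, fluorescence of the B/G FRET substrate was measured.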
A short description of experiment [15]: qHTS assay to identify small molecule antagonists of the estrogen receptor alpha (ER-alpha) signaling pathway - cell viability counter screen (AID 743074; calls by dose curve;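 further: HEK293 cells carrying ER-alpha-UAS-bla reporter stimulated with 17beta-estradiol; nearly all actives have a fitted effect of over 45% in size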).
Experiment [16] has as its target Peroxisome proliferator-activated receptor gamma (Homo sapiens) (UniProt P37231). Nature of the experiment: qHTS assay to identify small molecule antagonists of the peroxisome proliferator-activated receptor gamma (PPARg) signaling pathway (AID 743191; calls by dose curve; further: series mostly up to about 63 µM; nearly all actives have a fitted effect of over 30% in size). In outline: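 Beta-lactamase reporter under UAS control in HEK293H PPARg-bla cells; compound treatment 17 h at 37C. Read-out: fluorescence intensity after 1 h room-temperature incubation with LiveBLAzer B/G FRET substrate.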

The target of experiment [17] is Estrogen receptor (Homo sapiens) (UniProt P03372). In words: qHTS assay to identify small molecule antagonists of the estrogen receptor alpha (ER-alpha) signaling pathway (AID 743069; active means well fitted curve in the direction sought with a large enough effect in the signal ratio in the repeat runs, not every such curve was filed as active; the % refers to the signal ratio). In outline: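 Compound effects are measured against 17beta-estradiol stimulation in HEK293 cells with a UAS-controlled beta-lactamase reporter for ER-alpha. Exposure lasts 18 hr at 37C; LiveBLAzer B/G FRET substrate follows for 2 hr at room temperature.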

Experiment [18] is described as follows: qHTS assay to identify small molecule antagonists of the estrogen receptor alpha (ER-alpha) signaling pathway using the BG1 cell line (AID 743080; calls by dose curve;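 further: BG1 cells stimulated with 17beta-estradiol alongside compound; nearly all actives have a fitted effect of over 25% in size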; further: potency means the concentration at half of the fitted maximal effect). The essentials: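 Luciferase inhibition measured with ONE-Glo after 30 min at RT in BG1Luc4E2 cells given test compounds and 17beta-estradiol for 21.5 h at 37 C; CellTiter-Fluor viability read in the same wells beforehand.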

Experiment [19] addresses Estrogen receptor (Homo sapiens) (UniProt P03372). Nature of the experiment: qHTS assay to identify small molecule agonists of the estrogen receptor alpha (ER-alpha) signaling pathway using the BG1 cell line (AID 743079). Further: nearly all actives have a fitted effect of over 20% in size.

Records with an inconclusive call do not appear. Calls of active or inactive are those of the source. Unless noted, the call rests on the fitted dose curve; in most records, active means well fitted curve in the direction sought with a large enough effect in the repeat runs; inconclusive means weak or mixed curves; inactive means no such curve, though single readings can be large; an effect the other way counts as inactive or inconclusive.

Sequence of Peroxisome proliferator-activated receptor gamma (Homo sapiens) (P37231 whole entry, looked up): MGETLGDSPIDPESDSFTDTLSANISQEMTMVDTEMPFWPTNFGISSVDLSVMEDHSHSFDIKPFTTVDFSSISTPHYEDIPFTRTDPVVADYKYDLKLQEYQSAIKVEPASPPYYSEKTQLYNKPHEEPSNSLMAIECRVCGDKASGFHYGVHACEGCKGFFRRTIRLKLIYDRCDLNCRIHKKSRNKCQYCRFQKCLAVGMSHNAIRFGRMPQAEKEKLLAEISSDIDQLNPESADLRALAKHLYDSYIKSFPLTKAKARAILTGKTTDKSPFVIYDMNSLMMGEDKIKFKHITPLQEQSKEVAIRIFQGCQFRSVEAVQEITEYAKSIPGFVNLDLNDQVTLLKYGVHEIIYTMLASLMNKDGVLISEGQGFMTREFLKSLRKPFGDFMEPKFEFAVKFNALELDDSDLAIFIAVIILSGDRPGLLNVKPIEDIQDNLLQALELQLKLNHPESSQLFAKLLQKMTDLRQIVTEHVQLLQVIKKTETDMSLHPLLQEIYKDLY
Sequence of Aromatase (Homo sapiens) (P11511 whole entry, looked up): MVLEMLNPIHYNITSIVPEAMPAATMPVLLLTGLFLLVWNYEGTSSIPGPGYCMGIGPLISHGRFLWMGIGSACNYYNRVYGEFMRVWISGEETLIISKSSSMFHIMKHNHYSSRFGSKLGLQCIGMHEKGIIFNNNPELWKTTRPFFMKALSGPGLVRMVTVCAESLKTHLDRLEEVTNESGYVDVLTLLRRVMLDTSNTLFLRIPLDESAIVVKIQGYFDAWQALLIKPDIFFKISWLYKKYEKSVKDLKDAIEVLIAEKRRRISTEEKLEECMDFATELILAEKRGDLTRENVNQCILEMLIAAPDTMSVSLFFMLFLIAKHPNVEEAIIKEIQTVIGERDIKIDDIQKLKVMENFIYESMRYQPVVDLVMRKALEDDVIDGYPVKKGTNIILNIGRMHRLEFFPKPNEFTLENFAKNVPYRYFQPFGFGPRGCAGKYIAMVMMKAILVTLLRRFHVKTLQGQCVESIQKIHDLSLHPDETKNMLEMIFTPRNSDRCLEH

On to `CCCCCCCCC1CCC(=O)O1` (stereo not drawn), for which the Potency result (in [1]; in experiment [2]; with Aromatase (Homo sapiens); in experiment [6]; in [7]; in [8]) was “inactive” each time. The call in [3], in experiment [4], in [5], in experiment [9], in experiment [10] and in [11] was inactive. The outcome in [12] and in experiment [13] was inactive.
Turning to `O=C(c1ccc(O)cc1)c1ccc(O)c(O)c1O`, the Potency entry (in experiment [1]; in experiment [2]; in the experiment with Aromatase (Homo sapiens); in experiment [14]) was “inactive” each time. Also, the compound was classed as inactive in experiment [3], in experiment [5], in [9], in [10], in [11] and in [12]. Besides, the result in [13] was inactive. The Potency in [7] was 61.4 µM (active).
With `OCCCCC(O)CO` (stereo not drawn), the Potency result (in experiment [1]; in experiment [2]; with Aromatase (Homo sapiens); in [6]; in experiment [7]; in experiment [8]) was “inactive” in each case. For the same compound, the Potency entry in experiment [16] and in experiment [14] was “inactive” in each case. For the same compound, the result in experiment [15], in [5], in experiment [9], in [10], in [11] and in experiment [12] was inactive. The compound was classed as inactive in [13].
Turning to `CCCCCCOc1ccccc1C(N)=O`, the Potency result (in experiment [1]; with Aromatase (Homo sapiens); in experiment [6]; in [8]; in [16]) was “inactive” throughout. Besides, the outcome in [3], in [17], in [15], in [4], in [5] and in experiment [9] was inactive. Also, the result in [10], in experiment [11], in experiment [12] and in [13] was inactive. The Potency in [18] is 33.5 µM (active).
With `O=C(O)CCSSCCC(=O)O`, the Potency entry (in experiment [2]; in experiment [19]; in experiment [18]; with Aromatase (Homo sapiens); in experiment [6]; in experiment [7]) was “inactive” each time. Besides, the Potency entry in experiment [16] and in experiment [14] was “inactive” in each case. Also, the call in experiment [3], in experiment [17], in experiment [15], in experiment [4], in experiment [5] and in [9] was inactive. In addition, the compound was called inactive in experiment [10], in [11], in [12] and in experiment [13].
On to `O=C(O)c1cc(Cl)cc([N+](=O)[O-])c1Cl`, for which the Potency result (in [2]; in experiment [19]; in experiment [18]; with Aromatase (Homo sapiens); in [7]; in [8]) was “inactive” throughout. The Potency result in experiment [16] is “inactive”. Besides, the call in [3], in [17], in experiment [15], in [4], in experiment [5] and in [9] was inactive. The call in experiment [10], in experiment [11], in [12] and in experiment [13] was inactive.
As for `CCO[Si](CCCS)(OCC)OCC`, the Potency result (in experiment [2]; with Aromatase (Homo sapiens); in experiment [6]; in [7]; in [8]; in [14]) was “inactive” in each case. Besides, the result in experiment [3], in experiment [15], in experiment [5], in experiment [9], in [10] and in experiment [11] was inactive. Moreover, the call in experiment [12] and in experiment [13] was inactive.
Take `C[C@@H](O)[C@H]1C(=O)N2C(C(=O)O)=C(SCCN=CN)C[C@H]12`: the Potency result (in experiment [2]; in experiment [19]; in experiment [18]; in the experiment with Aromatase (Homo sapiens); in experiment [6]; in [8]) was “inactive” in each case. Moreover, the Potency result in experiment [16] and in experiment [14] was “inactive” each time. Further, the compound was classed as inactive in [3], in experiment [17], in experiment [15], in experiment [4], in experiment [5] and in experiment [9]. For the same compound, the compound was classed as inactive in [10], in experiment [11] and in experiment [13].
